From PubChem BioAssay (NCATS)
Results filed as inconclusive are left out. Activity calls are given as the source filed them. Unless noted, the call rests on the fitted dose curve; in most records, active means well fitted curve in the direction sought with a large enough effect; inconclusive means small, poorly fitted or top-dose-only effect, or another doubt; inactive means no such curve, though single readings can be large; an effect the other way counts as inactive or inconclusive.

Tests used:
[1] = target: Lysosomal acid glucosylceramidase (Homo sapiens) (UniProt P04062); test: Glucocerebrosidase-p2 (AID 348; in the data active means potency below about 10 µM; further: potency means the concentration at half of the fitted maximal effect); settings: purified GBA, blue fluorogenic substrate, 40 min
Sequence of Lysosomal acid glucosylceramidase (Homo sapiens) (P04062 whole entry, looked up): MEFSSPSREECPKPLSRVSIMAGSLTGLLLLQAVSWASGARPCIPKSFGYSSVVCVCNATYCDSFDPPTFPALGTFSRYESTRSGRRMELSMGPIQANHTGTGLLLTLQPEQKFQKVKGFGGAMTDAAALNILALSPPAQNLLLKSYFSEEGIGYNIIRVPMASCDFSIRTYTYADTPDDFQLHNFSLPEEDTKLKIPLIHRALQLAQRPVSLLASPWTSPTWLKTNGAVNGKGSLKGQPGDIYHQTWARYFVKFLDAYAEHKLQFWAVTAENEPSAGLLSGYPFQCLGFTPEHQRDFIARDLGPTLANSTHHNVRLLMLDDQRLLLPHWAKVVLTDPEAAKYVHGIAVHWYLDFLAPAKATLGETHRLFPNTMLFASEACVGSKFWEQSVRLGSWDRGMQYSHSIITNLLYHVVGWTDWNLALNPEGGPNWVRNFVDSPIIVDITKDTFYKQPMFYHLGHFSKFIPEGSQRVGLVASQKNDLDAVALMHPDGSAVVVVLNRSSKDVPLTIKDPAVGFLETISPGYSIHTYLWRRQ
In short: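 Compounds titrated from 0.6 nM upwards against 0.2 nM enzyme in pH 5.9 citric acid/KH2PO4, taurocholate, tween-20; blue fluorogenic substrate 80 uM, 40 min room temperature, stopped and read Ex 365/Em 440 for AC50.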

[2] = AP1 Signaling Pathway (AID 357; active means well fitted curve in either direction with a large enough effect, not every such curve was filed as active;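 further: ME-180 reporter cells stimulated with EGF at its EC50 level; on the % scale 0 is the no-effect control and ±100 the full control effect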); settings: ME-180 AP-1-bla reporter, EGF-induced, beta-lactamase ratio, 5 h; at 7.69 µM (top of the series) unless noted
In short: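 In this screen, ME-180 cells in Opti-MEM with 0.5% dialyzed FBS received EC50 EGF and compound titrations for 5 h. AP-1 reporter beta-lactamase was detected via CCF4 ratio, giving AC50 for positive and negative modulators.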

[3] = target: Cytochrome P450 1A2 (Homo sapiens) (UniProt P05177); test: p450-cyp1a2 (AID 410; calls by dose curve; further: potency means the concentration at half of the fitted maximal effect); settings: recombinant CYP1A2, luciferin-ME demethylation, luminescence; series mostly up to 57 µM
Sequence of Cytochrome P450 1A2 (Homo sapiens) (P05177 whole entry, looked up): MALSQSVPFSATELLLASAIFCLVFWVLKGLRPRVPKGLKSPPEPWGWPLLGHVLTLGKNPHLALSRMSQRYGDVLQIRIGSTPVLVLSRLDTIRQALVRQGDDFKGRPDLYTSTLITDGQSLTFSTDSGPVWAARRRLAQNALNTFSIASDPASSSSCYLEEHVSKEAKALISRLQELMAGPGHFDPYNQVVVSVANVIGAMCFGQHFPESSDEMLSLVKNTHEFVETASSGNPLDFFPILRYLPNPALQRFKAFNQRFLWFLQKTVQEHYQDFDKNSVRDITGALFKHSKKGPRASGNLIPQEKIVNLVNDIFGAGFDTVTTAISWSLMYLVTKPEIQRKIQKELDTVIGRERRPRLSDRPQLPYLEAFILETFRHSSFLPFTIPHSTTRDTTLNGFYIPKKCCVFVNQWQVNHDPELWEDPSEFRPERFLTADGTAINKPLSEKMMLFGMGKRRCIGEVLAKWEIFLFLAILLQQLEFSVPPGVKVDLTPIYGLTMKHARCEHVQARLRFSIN
In short: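 Luminescent readout of luciferin formed from Luciferin-ME by human CYP1A2; data normalized against complete inhibition by 57 uM furafylline. Enzyme 20nM, substrate 100uM at Km, 100mM KPO4 buffer, 60 min reaction at room temperature.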

[4] = NFAT Signaling Pathway (AID 444; active means well fitted curve in either direction with a large enough effect, not every such curve was filed as active;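 further: carbachol stimulus at about its EC50 of 1 µM final; on the % scale 0 is the no-effect control and ±100 the full control effect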); settings: Jurkat NFAT-bla M1, carbachol, beta-lactamase ratio, 5 h; at 7.69 µM (top of the series) unless noted
In short: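 Jurkat cells carrying an NFAT-driven β-lactamase reporter and co-transfected muscarinic M1 receptor were treated with compound plus carbachol (1 uM final, an EC50 level) for 5 h at 37 °C. CCF4 loading followed for 1 h at RT; 460/530 nm ratio gave %activity.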

[5] = Stat Signaling Pathway (AID 446; active means well fitted curve in either direction with a large enough effect, not every such curve was filed as active;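 further: ME-180 cervical cancer cells given 40 pM IL-6 alongside compound; SIE-controlled beta-lactamase reporter measured as 460/530 nm FRET emission ratio; on the % scale 0 is the no-effect control and ±100 the full control effect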); settings: ME-180 SIE beta-lactamase reporter, IL-6 stimulated, 5 h; at 7.69 µM (top of the series) unless noted
In short: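 Screening format detects activators and inhibitors alike: ME-180 SIE-bla cells stimulated at 40 pM IL-6 for 5 hrs with compound, then dual-emission beta-lactamase read at 405 nm excitation.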

[6] = target: Glucocorticoid receptor (Homo sapiens) (UniProt P04150); test: GR-GFP Redistribution (AID 450;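 active means compounds whose dose series gives a full or clear partial fitted curve of increased nuclear translocation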; further: potency means the concentration at half of the fitted maximal effect); settings: U2OS GR-GFP nuclear translocation, laser cytometry, 2 h
Sequence of Glucocorticoid receptor (Homo sapiens) (P04150 whole entry, looked up, the tested form may be a part): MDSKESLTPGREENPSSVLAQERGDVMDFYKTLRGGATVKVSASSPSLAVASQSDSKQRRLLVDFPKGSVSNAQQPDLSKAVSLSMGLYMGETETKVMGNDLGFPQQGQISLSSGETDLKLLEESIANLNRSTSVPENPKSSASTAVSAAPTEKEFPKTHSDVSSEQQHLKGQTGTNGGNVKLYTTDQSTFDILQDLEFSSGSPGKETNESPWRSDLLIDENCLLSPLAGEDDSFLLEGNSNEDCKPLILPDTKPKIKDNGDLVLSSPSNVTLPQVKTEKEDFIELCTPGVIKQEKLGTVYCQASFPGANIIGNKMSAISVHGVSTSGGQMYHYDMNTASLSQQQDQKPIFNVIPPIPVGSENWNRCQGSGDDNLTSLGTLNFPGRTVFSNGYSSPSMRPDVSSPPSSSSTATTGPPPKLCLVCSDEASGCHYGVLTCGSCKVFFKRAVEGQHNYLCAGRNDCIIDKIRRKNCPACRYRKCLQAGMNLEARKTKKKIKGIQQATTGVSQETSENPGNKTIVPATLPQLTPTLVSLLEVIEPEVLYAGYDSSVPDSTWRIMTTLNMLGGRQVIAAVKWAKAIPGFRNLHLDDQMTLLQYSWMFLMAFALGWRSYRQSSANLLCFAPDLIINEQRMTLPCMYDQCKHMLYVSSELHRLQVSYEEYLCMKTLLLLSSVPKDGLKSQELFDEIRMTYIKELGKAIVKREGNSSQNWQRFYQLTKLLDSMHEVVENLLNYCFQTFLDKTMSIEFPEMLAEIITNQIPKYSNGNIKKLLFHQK

[7] = target: Glucocorticoid receptor (Homo sapiens) (UniProt P04150); test: GR-EFC Redistribution (AID 451; calls by dose curve; further: potency means the concentration at half of the fitted maximal effect); settings: CHO-K1 GR-EFC translocation, beta-gal luminescence, 2 h
In short: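 CHO-K1 cells stably expressing nuclear-localized β-gal enzyme acceptor and GR fused C-terminally to the enzyme donor fragment; ligand-driven nuclear translocation restores β-gal by complementation. Compounds titrated up to 46 uM final, 2 h at 37 °C; luminescence read.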

[8] = target: Mitogen-activated protein kinase 10 (Mus musculus) (UniProt Q61831); test: JNK3 AlphaScreen Assay (AID 530; active means well fitted curve in either direction with a large enough effect, not every such curve was filed as active;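 further: kinase came from lysate of stimulated human HepG2 cells; signal reports phosphorylation of biotinylated GST-cJun 1-79 at Ser73 with 10 µM ATP; on the % scale 0 is the no-effect control and ±100 the full control effect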); settings: JNK3 lysate, c-Jun phosphorylation; series mostly up to 57.1 µM
In short: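 Inhibitors reduce antibody binding to phosphorylated biotin-cJun, lowering AlphaScreen luminescence. Lysates from HepG2 cells pre-activated by IL-1beta plus TNF-alpha supplied JNK3; compounds were titrated.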

[9] = target: Cytochrome P450 3A4 (Homo sapiens) (UniProt P08684); test: qHTS Assay for Activators of Cytochrome P450 3A4 (AID 885); settings: recombinant CYP3A4, Luciferin-PPXE luminescence, 60 min; series mostly up to 57.1 µM; further: nearly all actives have a fitted effect of over 65% in size
Sequence of Cytochrome P450 3A4 (Homo sapiens) (P08684 whole entry, looked up): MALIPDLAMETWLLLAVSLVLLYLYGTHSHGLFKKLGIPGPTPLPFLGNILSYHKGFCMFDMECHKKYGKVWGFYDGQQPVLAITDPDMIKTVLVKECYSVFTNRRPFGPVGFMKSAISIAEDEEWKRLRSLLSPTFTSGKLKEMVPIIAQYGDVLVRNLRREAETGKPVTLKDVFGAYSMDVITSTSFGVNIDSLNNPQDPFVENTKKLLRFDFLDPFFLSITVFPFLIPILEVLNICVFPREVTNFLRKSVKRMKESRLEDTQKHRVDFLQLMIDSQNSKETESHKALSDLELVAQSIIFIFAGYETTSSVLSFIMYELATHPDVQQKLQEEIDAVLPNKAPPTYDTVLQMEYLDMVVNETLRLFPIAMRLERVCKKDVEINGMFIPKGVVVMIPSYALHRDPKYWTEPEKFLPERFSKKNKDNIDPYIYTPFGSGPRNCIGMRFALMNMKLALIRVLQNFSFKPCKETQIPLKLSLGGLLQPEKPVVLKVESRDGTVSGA
In short: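 Steps: enzyme/substrate mix dispensed; compound added, 10 min RT; NADPH regeneration solution added, 60 min RT; luciferin detection buffer stops reaction; 20 min later luminescence measured.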

[10] = target: Dual specificity protein kinase CLK4 (Homo sapiens) (UniProt Q9HAZ1); test: qHTS Assay for Inhibitors of CDC-like Kinase 4 (ADP-Glo Assay) (AID 1771); settings: recombinant CLK4, ADP-Glo luminescence; series mostly up to 80 µM; further: nearly all actives have a fitted effect of over 70% in size; further: potency means the concentration at half of the fitted maximal effect
Sequence of Dual specificity protein kinase CLK4 (Homo sapiens) (Q9HAZ1 whole entry, looked up): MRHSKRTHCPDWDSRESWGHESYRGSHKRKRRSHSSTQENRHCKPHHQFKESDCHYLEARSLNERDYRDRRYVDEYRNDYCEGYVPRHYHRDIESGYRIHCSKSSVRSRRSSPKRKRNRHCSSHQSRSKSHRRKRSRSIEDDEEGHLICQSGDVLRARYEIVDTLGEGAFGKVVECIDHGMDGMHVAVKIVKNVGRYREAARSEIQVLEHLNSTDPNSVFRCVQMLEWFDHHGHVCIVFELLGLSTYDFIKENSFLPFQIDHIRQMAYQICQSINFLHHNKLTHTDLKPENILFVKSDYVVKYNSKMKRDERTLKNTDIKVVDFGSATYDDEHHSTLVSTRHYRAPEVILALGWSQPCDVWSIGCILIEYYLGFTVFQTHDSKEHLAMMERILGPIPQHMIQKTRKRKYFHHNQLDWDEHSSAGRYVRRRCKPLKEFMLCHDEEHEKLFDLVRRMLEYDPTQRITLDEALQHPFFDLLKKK
In short: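 Luminescence from ADP-Glo reports ADP produced by 25 nM Clk4 acting on 100 uM RS repeat peptide with 1 uM ATP over 1 hr at room temperature; residual ATP is depleted before ADP is converted to ATP for detection.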

[11] = target: Dual specificity protein kinase CLK4 (Homo sapiens) (UniProt Q9HAZ1); test: qHTS Assay for Inhibitors of CDC-like Kinase 4 (ADP-FP Assay) (AID 1795); settings: Transcreener ADP fluorescence polarization; series mostly up to 50 µM;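 further: recombinant human CLK4 phosphorylating RS repeat peptide at 1 µM ATP; on the % scale 0 is the no-effect control and ±100 the full control effect; nearly all actives have a fitted effect of over 60% in size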
In short: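 Recombinant Clk4 (6.25 nM) phosphorylated 100 uM RS repeat peptide with 1 uM ATP in 25 mM Tris pH 7.5, 10 mM MgCl2, 0.5 mM EGTA, 2.5 mM DTT, 0.01% Triton X-100 for 1 h. ADP was detected by Transcreener ADP2 competitive fluorescence polarization after 30 min at room temperature.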

[12] = target: Ubiquitin carboxyl-terminal hydrolase 1 (Homo sapiens) (UniProt O94782); test: Inhibitors of USP1/UAF1: Pilot qHTS (AID 504865); settings: purified USP1/UAF1, Ub-rhodamine cleavage fluorescence; series mostly up to 54.9 µM; further: nearly all actives have a fitted effect of over 35% in size; further: potency means the concentration at half of the fitted maximal effect
Sequence of Ubiquitin carboxyl-terminal hydrolase 1 (Homo sapiens) (O94782 whole entry, looked up): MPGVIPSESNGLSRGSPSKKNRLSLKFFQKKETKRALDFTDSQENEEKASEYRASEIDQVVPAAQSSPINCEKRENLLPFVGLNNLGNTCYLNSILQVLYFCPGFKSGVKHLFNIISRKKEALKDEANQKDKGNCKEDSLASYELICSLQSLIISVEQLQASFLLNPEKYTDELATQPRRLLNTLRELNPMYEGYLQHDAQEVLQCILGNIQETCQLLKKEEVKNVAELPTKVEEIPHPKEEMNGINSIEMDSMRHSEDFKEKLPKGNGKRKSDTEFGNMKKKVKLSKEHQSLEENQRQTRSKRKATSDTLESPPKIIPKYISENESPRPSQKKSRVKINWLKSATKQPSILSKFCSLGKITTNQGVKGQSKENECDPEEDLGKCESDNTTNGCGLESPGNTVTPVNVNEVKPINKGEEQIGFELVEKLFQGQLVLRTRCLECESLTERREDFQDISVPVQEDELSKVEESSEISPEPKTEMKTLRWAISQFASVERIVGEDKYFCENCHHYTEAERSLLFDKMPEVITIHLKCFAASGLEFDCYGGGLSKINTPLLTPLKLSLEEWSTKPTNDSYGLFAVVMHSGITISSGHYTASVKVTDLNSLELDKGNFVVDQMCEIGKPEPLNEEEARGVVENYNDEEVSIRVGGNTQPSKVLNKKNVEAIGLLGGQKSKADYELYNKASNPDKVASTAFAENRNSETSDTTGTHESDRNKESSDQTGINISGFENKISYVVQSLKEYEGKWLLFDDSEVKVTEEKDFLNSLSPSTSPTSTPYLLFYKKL
In short: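 USP1/UAF1 complex at 1 nM preincubated 15 min at room temperature with compound, then Ub-Rho substrate added at 150 nM final. Fluorescence (480/540 nm) read kinetically in 50 mM HEPES pH 7.8, 0.5 mM EDTA, 1 mM TCEP, 0.1 mg/ml BSA, 0.01% Tween-20.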

[13] = Primary qHTS for small molecule stabilizers of the endoplasmic reticulum resident proteome: Secreted ER Calcium Modulated Protein (SERCaMP) assay (AID 1508630); settings: SH-SY5Y GLuc-SERCaMP (Gaussia luciferase released on ER calcium loss) secretion, thapsigargin, luminescence; series mostly up to 38.4 µM; further: on the % scale 0 is the no-effect control and ±100 the full control effect
In short: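 GLuc-SERCaMP-expressing SH-SY5Y cells, pretreated 16 h with compound, are challenged with thapsigargin to empty ER calcium stores; after 4 h, coelenterazine is added directly to the medium and luminescence is imaged.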

[14] = target: Cytochrome P450 3A4 (Homo sapiens) (UniProt P08684); test: qHTS Assay for Inhibitors and Substrates of Cytochrome P450 3A4 (AID 884); settings: recombinant CYP3A4, Luciferin-PPXE luminescence; series mostly up to 57.1 µM; further: nearly all actives have a fitted effect of over 50% in size; further: potency means the concentration at half of the fitted maximal effect
In short: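 20 nM human CYP3A4 with 25 uM Luciferin-PPXE (at KM) in 200 mM KPO4, preincubated 10 min with compound; NADPH regeneration started a 60 min RT reaction. Luciferin detected by luminescence, normalized to 57 uM ketoconazole as full inhibition.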

[15] = target: Dual specificity protein kinase CLK4 (Homo sapiens) (UniProt Q9HAZ1); test: qHTS Assay for Inhibitors of CDC-like Kinase 4 (Kinase-Glo Assay) (AID 1770); settings: recombinant Clk4, Kinase-Glo ATP depletion luminescence; series mostly up to 66.7 µM; further: potency means the concentration at half of the fitted maximal effect; nearly all actives have a fitted effect of over 65% in size
In short: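 25 nM Clk4 with 100 uM RS repeat peptide and 1 uM ATP (final) in Tris pH7.5, 10 mM MgCl2, 4.5 h at room temperature. Remaining ATP measured by Kinase-Glo luciferase luminescence.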

[16] = target: 3',5'-cyclic-AMP phosphodiesterase 4B (Homo sapiens) (UniProt Q07343); test: qHTS Assay for Inhibitors of PDE-IV (AID 607; active means well fitted activation curve with a large enough effect in the main read-out, with a control signal flat, not every such curve was filed as active; further: % of control where 0% means no effect); settings: HEK293 ACTOne CNG channel cells, membrane potential fluorescence; series mostly up to 22.9 µM
Sequence of 3',5'-cyclic-AMP phosphodiesterase 4B (Homo sapiens) (Q07343 whole entry, looked up): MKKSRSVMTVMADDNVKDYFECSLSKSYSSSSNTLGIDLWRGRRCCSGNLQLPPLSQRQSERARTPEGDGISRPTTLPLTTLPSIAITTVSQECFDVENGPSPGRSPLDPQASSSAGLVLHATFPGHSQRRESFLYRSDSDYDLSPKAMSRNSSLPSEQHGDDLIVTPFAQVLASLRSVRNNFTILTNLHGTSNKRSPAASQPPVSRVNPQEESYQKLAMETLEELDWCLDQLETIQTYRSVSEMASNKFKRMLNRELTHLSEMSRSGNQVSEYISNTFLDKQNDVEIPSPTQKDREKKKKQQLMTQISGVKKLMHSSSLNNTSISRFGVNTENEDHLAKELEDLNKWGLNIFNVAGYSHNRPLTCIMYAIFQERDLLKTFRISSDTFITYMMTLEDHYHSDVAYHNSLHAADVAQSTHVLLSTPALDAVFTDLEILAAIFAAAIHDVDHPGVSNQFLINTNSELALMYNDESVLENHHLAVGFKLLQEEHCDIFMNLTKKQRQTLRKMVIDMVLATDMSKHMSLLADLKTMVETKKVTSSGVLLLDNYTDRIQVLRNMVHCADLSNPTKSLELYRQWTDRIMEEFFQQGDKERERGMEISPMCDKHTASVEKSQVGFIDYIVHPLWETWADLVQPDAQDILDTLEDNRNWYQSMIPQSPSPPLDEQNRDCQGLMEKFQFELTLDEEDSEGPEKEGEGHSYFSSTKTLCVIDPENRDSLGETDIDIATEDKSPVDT
In short: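 The readout is membrane depolarisation from a cAMP-sensing CNG channel, detected with a potential dye at ex 535/em 590. Cells were HEK293-derived (endogenous PDE-IV) at 1000 cells/well, titrated up to 22.9 uM final.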

[17] = target: Cytochrome P450 2C19 (Homo sapiens) (UniProt P33261); test: qHTS Assay for Inhibitors and Substrates of Cytochrome P450 2C19 (AID 899); settings: recombinant CYP2C19, luciferin-H EGE luminescence; series mostly up to 57.1 µM; further: potency means the concentration at half of the fitted maximal effect; nearly all actives have a fitted effect of over 60% in size
Sequence of Cytochrome P450 2C19 (Homo sapiens) (P33261 whole entry, looked up): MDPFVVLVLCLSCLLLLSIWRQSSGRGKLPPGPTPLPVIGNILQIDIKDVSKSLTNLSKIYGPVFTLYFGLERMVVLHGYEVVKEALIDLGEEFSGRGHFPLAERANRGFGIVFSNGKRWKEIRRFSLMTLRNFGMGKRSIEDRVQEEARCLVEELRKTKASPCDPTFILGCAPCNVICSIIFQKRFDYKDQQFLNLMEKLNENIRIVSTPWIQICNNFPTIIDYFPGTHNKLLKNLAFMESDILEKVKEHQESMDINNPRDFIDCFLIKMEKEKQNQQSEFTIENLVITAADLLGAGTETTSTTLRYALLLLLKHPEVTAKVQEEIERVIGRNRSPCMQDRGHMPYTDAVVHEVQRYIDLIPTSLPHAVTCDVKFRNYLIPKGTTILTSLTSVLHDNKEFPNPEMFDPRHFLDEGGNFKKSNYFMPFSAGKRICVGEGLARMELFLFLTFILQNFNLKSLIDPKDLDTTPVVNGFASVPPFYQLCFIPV
In short: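 Human CYP2C19 (5nM) with Luciferin-H EGE at 10uM (its KM) in 50mM KPO4 was preincubated with compound for 10 min at 37C. NADPH regeneration started a 60 min 37C reaction. Luciferin was read by luminescence, normalized to 57uM ketoconazole.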

COc1ccccc1-c1nc(N2CCOCC2)c2ccccc2n1
inactive: Potency [1] > 11.4 µM | activity change, negative = inhibition [2] -9.32% | activity change, negative = inhibition [4] 10.4% | activity, negative = inhibition [5] 14.3% | Potency [6] > 46 µM | Potency [7] > 46 µM | Potency [8] | Potency [9] | Potency [11] | Potency [12] | outcome [13]
active: Potency [3] 0.501 µM | Potency [10] 20 µM

Clc1ccccc1-c1nc(NCc2cccnc2)c2ccccc2n1
active: Potency [3] 0.631 µM | Potency [14] 2.51 µM | Potency [15] 28.2 µM | Potency [12] 20 µM
inactive: activity change, negative = inhibition [2] -8.93% | activity change, negative = inhibition [4] 17.1% | activity, negative = inhibition [5] -13.8% | Potency [6] > 46 µM | Potency [7] > 46 µM | Potency [8] | Potency [9] | outcome [13]

COc1ccccc1CNc1ccnc(-c2c(C)noc2C)n1
inactive: Potency [1] > 11.4 µM | activity change, negative = inhibition [2] 18% | activity change, negative = inhibition [4] -13.8% | activity, negative = inhibition [5] -17.2% | Potency [6] > 46 µM | Potency [7] > 46 µM | Potency [8] | Potency [9] | Potency [10] | Potency [11] | outcome [13]
active: Potency [3] 0.398 µM | Potency [14] 5.01 µM

Cc1cnc(CNc2ncncc2-c2ccc(N(C)C)cc2)cn1
active: Potency [3] 3.16 µM | Potency [14] 2 µM | Potency [10] 15.8 µM
inactive: Potency [1] > 11.4 µM | activity change, negative = inhibition [2] 3.22% | activity change, negative = inhibition [4] -0.821% | activity, negative = inhibition [5] 13.6% | Potency [6] > 46 µM | Potency [7] > 46 µM | Potency [8] | Potency [16] | Potency [9] | Potency [11] | Potency [12] | outcome [13]

O=c1c(-c2ccc(Cl)cc2)nc2cnc(N3CCOCC3)nc2n1CCc1ccccc1
active: activity change, negative = inhibition [2] 87.9% [activator] | Potency [3] 2 µM | activity change, negative = inhibition [4] 112% [activator]
inactive: Potency [1] > 11.4 µM | Potency [8] | Potency [16] | Potency [14] | Potency [10] | Potency [11] | Potency [12] | outcome [13]

CN1CCN(c2ncc3ncc(=O)n(CCc4ccccc4)c3n2)CC1
active: Potency [3] 3.98 µM | Potency [17] 6.31 µM | Potency [10] 15.8 µM
inactive: Potency [1] > 11.4 µM | activity change, negative = inhibition [2] -5.68% | activity change, negative = inhibition [4] -2.1% | activity, negative = inhibition [5] 9.6% | Potency [6] > 9.22 µM | Potency [7] > 46 µM | Potency [8] | Potency [16] | Potency [9] | Potency [11] | Potency [12] | outcome [13]
